{
  "source": "PubChem BioAssay AID463173",
  "about": "(ICCB-Longwood Screening Facility, Harvard Medical School, 2010)",
  "note": "About 4,300 (8.3%) of roughly 52,000 compounds were called active. This excerpt belongs to a sample that is enriched for actives. Unmarked numbers belong to inactive results. Cut-off read from the data, not from the text of the source: active = survival mostly below about 52% (no sharp cut-off); inactive = mostly above about 56%.",
  "data": [
    {"test_system": "DeltatarO mutant", "assay": "S. aureus survival, RN4220 and DeltatarO strains – OD600, teichoic acid synthesis inhibitors, primary screen (AID 463173)", "settings": "S. aureus RN4220 wild type/DeltatarO growth, OD600, 18 h, active compounds read low, screened at 18.75 µg/mL (by protocol)", "values": [
      {"smiles": "Cc1c(C(=O)N2CCC(C)CC2)c(S(=O)(=O)Nc2ccc(OC(F)(F)F)cc2)c(C)n1C", "survival": "91%"},
      {"smiles": "CCc1ccccc1NC(=O)C(C)n1nc(-c2ccc(C)c(C)c2)ccc1=O", "note": "(centres undefined)", "survival": "54%"},
      {"smiles": "O=C(CSc1nnc(-c2ccc(Cl)cc2)o1)Nc1ccc(F)cc1", "survival": "69%"},
      {"smiles": "CC(C)c1ccc2occ(CC(=O)Nc3ccccc3Cl)c2c1", "survival": "85%"},
      {"smiles": "CCOc1ccccc1N(C)C(=O)NCc1noc2ccccc12", "survival": "108%"},
      {"smiles": "COc1ccc(NC(=O)c2c(C)oc3ccc(O)c(CN4CCCC(C)C4)c23)cc1Cl", "note": "(centres undefined)", "survival": "52% (active)"},
      {"smiles": "COc1ccc(CNC(=O)c2cc3c(-c4ccccc4F)nn(C)c3s2)c(OC)c1", "survival": "101%"},
      {"smiles": "CCOc1ccc(Nc2nc3ccccc3c3nnc(CC)n23)cc1", "survival": "62%"},
      {"smiles": "Cc1oc2ncnc(N3CCCCC3)c2c1C(=O)N1CCN(c2cccc(C(F)(F)F)c2)CC1", "survival": "66%"},
      {"smiles": "COCC[N+]1(C)CCCCC1", "survival": "84%"},
      {"smiles": "Cc1cc(C)cc(NC(=O)C(Cc2ccccc2)NS(=O)(=O)c2ccc3c(c2)CCC(=O)N3)c1", "note": "(centres undefined)", "survival": "77%"},
      {"smiles": "O=S(=O)(c1ccc(-c2csc(=Nc3ccc(OC(F)(F)Cl)cc3)n2CCCO)cc1)N1CCCC1", "survival": "159%"},
      {"smiles": "Cc1ccc(Cl)cc1NC(=O)CC1Sc2ccccc2NC1=O", "note": "(centres undefined)", "survival": "93%"},
      {"smiles": "CCN(CC)S(=O)(=O)c1nnc(NC(=O)c2ccc(Br)cc2)s1", "survival": "44% (active)"},
      {"smiles": "COc1cc2nc(Nc3cccc(C)c3)nc(N)c2cc1OC", "survival": "67%"},
      {"smiles": "COC(=O)c1cc2c(ccn2-c2ccc(F)cc2)n1CC(=O)N1CCCCC1", "survival": "97%"},
      {"smiles": "Cc1ccc(NCc2nnc(SCc3cc(C)ccc3C)o2)c(C)c1", "survival": "91%"},
      {"smiles": "CCN1C(=O)CC(C(=O)NC)SC1=Nc1cc(Cl)c(O)c(Cl)c1", "note": "(centres undefined)", "survival": "75%"},
      {"smiles": "CCC(Nc1ccc(-c2nc(-c3ccccn3)no2)cc1[N+](=O)[O-])c1ccccc1", "note": "(centres undefined)", "survival": "41% (active)"},
      {"smiles": "CN(Cc1ccc(F)cc1)S(=O)(=O)c1nnc(NC(=O)c2ccccc2Cl)s1", "survival": "85%"},
      {"smiles": "COc1ccc(-c2oc3ncn4nc(COc5ccccc5C)nc4c3c2-c2ccc(OC)cc2)cc1", "survival": "79%"},
      {"smiles": "Cc1ccc(-n2nnc(-c3nsc(NC(=O)c4cccc(Cl)c4)n3)c2C)cc1C", "survival": "76%"},
      {"smiles": "Cc1cc(C)nc(N2CCCC(C)C2)n1", "note": "(centres undefined)", "survival": "87%"},
      {"smiles": "COC(=O)C(C)Oc1ccc(N2C(=O)c3ccccc3C2=O)cc1", "note": "(centres undefined)", "survival": "75%"},
      {"smiles": "Cc1ccccc1C(=O)Nc1sc2c(c1C(=O)NCc1ccco1)CCC(C(C)(C)C)C2", "note": "(centres undefined)", "survival": "109%"},
      {"smiles": "COCCn1c(CCC(=O)Nc2ccc(C)c(Cl)c2)nc2cccnc21", "survival": "84%"},
      {"smiles": "CCOc1ccc(Cn2c(=O)sc3ccccc32)cc1", "survival": "85%"},
      {"smiles": "Cc1nn(C(=O)c2ccccc2)c2c1C(=O)CC(C)(C)C2", "survival": "74%"},
      {"smiles": "CCOC(=O)c1cccc(NC(=O)c2cc3ccccn3n2)c1", "survival": "124%"},
      {"smiles": "O=C(NCc1ccccc1F)C(=O)NCC(c1ccco1)S(=O)(=O)c1cccs1", "note": "(centres undefined)", "survival": "25% (active)"},
      {"smiles": "CS(=O)(=O)c1ncc(Cl)c(C(=O)N(Cc2ccc(Cl)cc2)Cc2ccco2)n1", "survival": "4% (active)"},
      {"smiles": "Cc1nc(N2CCOCC2)c2c(C(=O)N3CCN(c4ccccc4)CC3)c(C)oc2n1", "survival": "37% (active)"},
      {"smiles": "N#CC1=C(N)Oc2c(c(=O)oc3ccccc23)C12C(=O)Nc1ccccc12", "note": "(centres undefined)", "survival": "102%"},
      {"smiles": "Cc1ccc2onc(CNC(=O)N3CCN(c4cccc(C)c4C)CC3)c2c1", "survival": "48%"},
      {"smiles": "CCc1c(C)sc2c1CCN(C(=O)Nc1ccccc1C(=O)OC)C2c1ccc(F)cc1", "note": "(centres undefined)", "survival": "105%"},
      {"smiles": "Cc1ccc2oc(C(=O)Nc3ccc(S(=O)(=O)N(C)Cc4ccccc4)cc3)cc(=O)c2c1", "survival": "50%"},
      {"smiles": "CCc1ccc(NC(=O)CSC2=Nc3ccccc3C3=NC(CCC(=O)NCCc4ccccc4)C(=O)N23)cc1", "note": "(centres undefined)", "survival": "81%"},
      {"smiles": "CC(C)CCNC(=O)c1ccc(Cn2c(SCC(N)=O)nc3ccccc3c2=O)cc1", "survival": "46% (active)"},
      {"smiles": "COc1ccc(-c2nc(C(=O)Nc3cccc(C(C)=O)c3)nn2-c2ccc(Cl)cc2)cc1", "survival": "99%"},
      {"smiles": "COC(=O)c1ccccc1NC(=O)CN(c1ccc(Cl)cc1)S(=O)(=O)c1ccc(OC)cc1", "survival": "72%"},
      {"smiles": "CCc1ccccc1NC(=O)c1cc2nc(-c3ccc(OC)c(OC)c3)cc(C(F)(F)F)n2n1", "survival": "52% (active)"},
      {"smiles": "CCOc1ccccc1N1CC(c2nc3ccccc3n2CCCCOc2ccccc2)CC1=O", "note": "(centres undefined)", "survival": "59%"},
      {"smiles": "CC(C)(C)C(=O)Nc1c(C(=O)N2CCN(c3ccc(F)cc3)CC2)oc2ccccc12", "survival": "80%"},
      {"smiles": "COc1ccc(CC(=O)NCCc2csc(-c3cccc(C)c3)n2)cc1", "survival": "68%"},
      {"smiles": "CCCCN(CC)C(=O)c1ccc2c(c1)NC(=O)c1ccccc1S2", "survival": "104%"},
      {"smiles": "Cc1ccc(Cl)cc1NC(=O)C(C)n1nnc2sc3c(c2c1=O)CCCC3", "note": "(centres undefined)", "survival": "69%"},
      {"smiles": "O=C1OC(Nc2ccc3ncccc3c2)c2ccccc21", "note": "(centres undefined)", "survival": "30% (active)"},
      {"smiles": "CCOc1cc(Cl)c(S(=O)(=O)n2ccnc2)cc1Cl", "survival": "73%"},
      {"smiles": "CCc1ccc(NC(=O)CN2C(=O)c3ccccc3Sc3ccc(C(=O)N4CCCC4)cc32)cc1", "survival": "86%"},
      {"smiles": "Cc1ccc(NC(=O)Cn2c(SCc3cccc(F)c3)nc3ccncc32)c(C)c1", "survival": "83%"},
      {"smiles": "COc1ccc(OC)c(NC(=O)Cn2cc(S(=O)(=O)c3ccccc3)c(=O)c3cc(C)ccc32)c1", "survival": "70%"},
      {"smiles": "O=C(C1CCCCC1)N1CCN(c2ncnc3c2cnn3-c2ccccc2)CC1", "survival": "101%"},
      {"smiles": "Cc1oc2ncnc(N3CCCCC3)c2c1C(=O)NCC1CCN(Cc2cccc(F)c2)CC1", "survival": "-5% (active)"},
      {"smiles": "CCN(c1cc(C)cc(C)c1)S(=O)(=O)c1nnc(NC(=O)C2CCCCC2)s1", "survival": "105%"},
      {"smiles": "CCOC(=O)N1CCC(NC(=O)c2ccc3c(c2)N(Cc2ccccc2)C(=O)c2ccccc2S3=O)CC1", "note": "(centres undefined)", "survival": "57%"},
      {"smiles": "COCCN1C(=O)c2oc3ccc(C)cc3c(=O)c2C12C(=O)N(C)c1ccccc12", "note": "(centres undefined)", "survival": "45% (active)"},
      {"smiles": "CN(C)C(=O)COc1ccc(S(=O)(=O)c2ccc(OCC(=O)N(C)C)cc2)cc1", "survival": "109%"},
      {"smiles": "CCC1CN(S(=O)(=O)c2cc(-c3cc(C)no3)ccc2C)c2cc(Cl)ccc2O1", "note": "(centres undefined)", "survival": "75%"},
      {"smiles": "CCCCc1nn2c(=O)cc(COC(=O)c3ccccc3NC(=O)C3CCCCC3)nc2s1", "survival": "71%"},
      {"smiles": "Cc1ccccc1-c1nnc(CN2CCN(c3cc(Cl)ccc3C)CC2)o1", "survival": "74%"},
      {"smiles": "COc1cccc(NC(=O)Cn2c(=O)n(CC(=O)NCCc3ccccc3)c(=O)c3sccc32)c1", "survival": "45% (active)"},
      {"smiles": "COc1cc(Cl)c(C)cc1NC(=O)c1cc(S(=O)(=O)N2CCCC2)ccc1F", "survival": "37% (active)"},
      {"smiles": "CCc1ccccc1NC(=O)CN(c1ccccc1OC)S(=O)(=O)c1ccc(C)cc1", "survival": "36% (active)"},
      {"smiles": "CCOCCc1nn2c(=O)cc(COC(=O)c3ccco3)nc2s1", "survival": "88%"},
      {"smiles": "Cc1nc2c3ccccc3nc(NNC(=O)CCC(=O)N3CCN(c4cccc(Cl)c4)CC3)n2n1", "survival": "107%"},
      {"smiles": "Cc1cc(NC(=O)c2ccc(F)cc2)ccc1-c1cc2ccccc2oc1=O", "survival": "75%"},
      {"smiles": "Cc1cccc(N2C(=O)C(CC(=O)Nc3cccc(F)c3)N(Cc3cccs3)C2=O)c1", "note": "(centres undefined)", "survival": "8% (active)"},
      {"smiles": "CSc1cccc(NS(=O)(=O)c2ccc3[nH]cc(C(=O)N4CCCCCC4)c(=O)c3c2)c1", "survival": "82%"},
      {"smiles": "O=C(NCc1cccc(Cl)c1)c1cccn1-c1nnc(N2CCCC2)s1", "survival": "37% (active)"},
      {"smiles": "COc1cc(C(=O)Nc2cccc(OCc3cc(=O)n4cc(C)sc4n3)c2)cc(OC)c1OC", "survival": "90%"},
      {"smiles": "COc1ccc(C)cc1NC(=O)CN1C(=O)CCc2cc(S(=O)(=O)N3CCOCC3)ccc21", "survival": "94%"},
      {"smiles": "Clc1ccccc1-c1nc(Nc2ccccc2)nc2ccc(Br)cc12", "survival": "47% (active)"},
      {"smiles": "CCCCn1c(CCCNC(=O)c2cccc(C)c2)nc2ccccc21", "survival": "55%"},
      {"smiles": "CCc1ccccc1NC(=O)c1cnc(N2CCCCC2)c2ccccc12", "survival": "96%"},
      {"smiles": "CCC(=O)C1=C(c2ccccc2)N(C(=O)CC)n2c(nnc2-c2ccccc2)S1", "survival": "-5% (active)"},
      {"smiles": "Cc1ccc(-n2c(=O)[nH]c3sc4c(c3c2=O)CCCC4)cc1", "survival": "133%"},
      {"smiles": "COc1ccc(OCCCn2c(=O)oc3ccc(C)cc32)cc1", "survival": "39%"},
      {"smiles": "Cc1cc(C)c(NC(=O)Cn2ccn(-c3cccc(Cl)c3)c(=O)c2=O)c(C)c1", "survival": "57%"},
      {"smiles": "CSc1ccc(CCNC(=O)C2CCN(c3ncnc4c3nc3n4CCCCC3)CC2)cc1", "survival": "79%"},
      {"smiles": "Cn1cc(-c2cc3n(n2)CCC(=O)N3CCCC(=O)NCc2ccc(Cl)cc2)c2ccccc21", "survival": "122%"},
      {"smiles": "O=C(Cn1c(=O)sc2ccccc21)Nc1ccc(O)cc1", "survival": "70%"},
      {"smiles": "COC(=O)c1cn(C(C)C(=O)NCc2ccco2)c2ccccc12", "note": "(centres undefined)", "survival": "91%"},
      {"smiles": "Cn1nnc2c(N3CCN(c4ccccc4)CC3)ncnc21", "survival": "74%"},
      {"smiles": "CN(Cc1ccccc1)S(=O)(=O)c1nnc(NC(=O)c2ccccc2)s1", "survival": "26% (active)"},
      {"smiles": "Cc1ccc(OCC(=O)Nc2nnc(S(=O)(=O)N3CCCCCC3)s2)cc1", "survival": "64%"},
      {"smiles": "COc1cccc(C(=O)N(Cc2cccc(Cl)c2)Cc2ccco2)c1", "survival": "68%"},
      {"smiles": "COc1cccc(C(=O)Nc2ccc(Cl)c(-c3nc4ccccc4[nH]3)c2)c1", "survival": "68%"},
      {"smiles": "COc1ccc(NC(=O)Nc2cn(CC(C)C)c(=O)c3ccccc23)c(OC)c1", "survival": "91%"},
      {"smiles": "COc1ccc(NC(=O)CCN2CCN(c3cccc(Cl)c3)CC2)cc1", "survival": "67%"},
      {"smiles": "COc1cccc(-c2nc3c(C#N)c[nH]n3c2NC2CCCCC2)c1OC", "survival": "60%"},
      {"smiles": "CCOC(=O)c1ccc(N2CCN(c3cccc(OC)c3)CC2)c(NC(=O)Nc2ccc(OCC)cc2)c1", "survival": "-5% (active)"},
      {"smiles": "CC(C)Sc1ncc(Cl)c(C(=O)Nc2c(C(=O)Nc3ccccc3)oc3ccccc23)n1", "survival": "61%"},
      {"smiles": "CCC(C)Nc1nc(OC(C(F)(F)F)C(F)(F)F)nc(N(CC)CC)n1", "note": "(centres undefined)", "survival": "80%"},
      {"smiles": "Cc1ccccc1Nc1c(-c2c[nH]c3ccccc23)nc2ccccn12", "survival": "69%"}
    ]}
  ]
}
